Rows were chosen to be rich in hits. Some 6.1% of all compounds tested hit in one or more screens of this group.
ERG Ets-DNA blk: blocks human ERG Ets domain binding to DNA | P11308 | fluorescence polarization, His-ERG Ets domain / labelled DNA | Potency, µM (doses to about 76.9 µM), for the others: at the top dose FP activity, negative = inhibition, actives largely listed as inhibitors | 0.028% of 370,000 active | AID 624246; active = well fitted inhibition curve with a large enough effect in the polarisation, with a control signal flat; inconclusive = small, poorly fitted or top-dose-only effect, or effect the other way, or a change in a side signal; inactive = no such curve, though single readings can be large or run the other way; the % refers to the polarisation;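 note: polarization taken with two DNA probes labelled with fluorescein and Texas red; potency is the fitted concentration of half-maximal effect; % of control where 0% means no effect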
Target sequence (P11308 whole entry, looked up, the tested form may be a part): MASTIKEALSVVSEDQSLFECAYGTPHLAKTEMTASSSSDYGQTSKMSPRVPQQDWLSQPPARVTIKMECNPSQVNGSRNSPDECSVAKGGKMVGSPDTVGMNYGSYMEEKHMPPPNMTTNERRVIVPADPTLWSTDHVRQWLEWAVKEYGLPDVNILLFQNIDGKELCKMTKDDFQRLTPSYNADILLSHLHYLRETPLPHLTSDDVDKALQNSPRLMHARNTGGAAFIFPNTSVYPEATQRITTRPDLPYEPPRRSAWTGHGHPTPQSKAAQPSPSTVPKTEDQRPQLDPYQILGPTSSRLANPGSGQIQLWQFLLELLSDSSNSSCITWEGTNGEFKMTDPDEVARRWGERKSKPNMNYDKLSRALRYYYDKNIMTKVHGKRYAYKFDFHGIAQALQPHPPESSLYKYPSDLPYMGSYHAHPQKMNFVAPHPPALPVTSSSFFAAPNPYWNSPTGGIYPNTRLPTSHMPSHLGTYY
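His-tagged ERG Ets domain (1 uM in the protein solution; 300mM KCl, 50mM Tris-HCl, 1mM EDTA, 1mM DTT, pH 7.5) received compound, then a probe mix of 5 nM fluorescein-DNA and 100nM Texas-615-DNA. Fluorescence polarization was read for both dyes.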
D3 antag: antagonists of human D3 dopamine receptor; max response, negative = inhibition, %; D3R cells, DiscoveRx beta-arrestin luminescence, antagonist mode; hits give low values; P35462; 2.5% of 360,000 active; in the data active = max response below about -50%; inconclusive = no clear call, values can overlap the other calls; note: % is set by controls: 0 for no effect and ±100 for the full control effect
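Cells expressing the human receptor were seeded at 1500 cells/well, incubated overnight at 37 degrees C in 5% CO2, then exposed to library compounds with dopamine controls for 90 minutes at 37 degrees C before luminescent detection.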
DRD3 agonist: activates the human D3 dopamine receptor | P35462 | D3R DiscoveRx beta-arrestin cells, luminescence, 90 min | max activation, % | 0.58% of 410,000 active | AID 652048; in the data active = max activation above about 30%; note: 0% is about no effect
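Cells at 1500/well, incubated overnight, then treated with pinned compounds (dopamine as control) for 90 min at 37 degrees C. DiscoveRx reagent added for 30 - 60 minutes at room temperature; luminescence read.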
D1 antagonist: blocks dopamine activation of the human D1 receptor; HEK293 TREx D1 cells, calcium flux, dopamine EC80; hits give low values; P21728; AID 504652; 3.2% of 360,000 active; activity change, negative = inhibition, % at 10 µM; in the data active = activity change below about -30%; note: % is set by controls: 0 for no effect and ±100 for the full control effect
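Inducible Hek293 Trex D1 cells (tetracycline, overnight, 30 C). Calcium dye 30–90 min RT. Antagonist mode: EC80 dopamine added after 180 s compound read.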
D1 agonist: activates the human D1 dopamine receptor; HEK293 T-REx D1 cells, calcium flux, agonist mode; P21728; 1% of 360,000 active; activation, % at 2 µM; in the data active = activation above about 30%; note: 0% is about no effect
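Inducible HEK293 T-REx D1 cells, force-coupled to calcium signalling, were plated at 4000 cells/well with tetracycline and held overnight at 30 C. After no-wash calcium dye loading, compound-evoked calcium rise over 180 s flagged agonists.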
D1 potentiator: enhances dopamine response at the human D1 receptor; P21728; HEK293 TREx D1 cells, calcium flux, dopamine EC20 potentiation; potentiation, % at 10 µM; 0.036% of 360,000 active; in the data active = potentiation above about 30%; note: 0% is about no effect
Starred values were filed as active, the others as inactive.

What do the screens show for `CCc1ccccc1NC(=O)c1cnccn1`?
ERG Ets-DNA blk: -2%; D3 antag: 13; DRD3 agonist: -2; D1 antagonist: -5; D1 agonist: 0; D1 potentiator: 2

What do the screens show for `O=S1(=O)CC(N2CCC(Cc3ccccc3)CC2)CN1C1CCCCC1` (stereo not given)?
D3 antag: -78*; DRD3 agonist: -9

Results for CCCNC(=O)c1nnsc1S(=O)(=O)c1ccc(Cl)cc1 ?
ERG Ets-DNA blk: -1%; D3 antag: -85*; DRD3 agonist: -23; D1 antagonist: -39*; D1 agonist: 0; D1 potentiator: -7

What do the screens show for `Nc1ccc2c(c1)C(=O)Cc1ccccc1S2`?
ERG Ets-DNA blk: -1%; D3 antag: 2; DRD3 agonist: 2; D1 antagonist: 9; D1 agonist: 3; D1 potentiator: -6

Results for O=C(COc1cccc(-n2cnnn2)c1)NC1CCCCC1 ?
ERG Ets-DNA blk: 3%; D3 antag: -3; DRD3 agonist: -3; D1 antagonist: -8; D1 agonist: 1; D1 potentiator: 0

What do the screens show for `COc1cccc(COC(=O)C2CCN(C(=O)c3ccc(F)cc3)CC2)c1OC`?
ERG Ets-DNA blk: 7%; D3 antag: 12; DRD3 agonist: 2; D1 antagonist: -45*; D1 agonist: 19; D1 potentiator: -11

Results for COc1ccc(NS(=O)(=O)c2ccc(S(=O)(=O)N3CCOCC3)cc2)cc1 ?
ERG Ets-DNA blk: 3%; D3 antag: -14; DRD3 agonist: 1; D1 antagonist: -33*; D1 agonist: 34*; D1 potentiator: -4

How did CC(C)c1nc2ccc(C(=O)NCCCN3CCN(c4cccc(Cl)c4)CC3)cc2o1 do in these assays?
ERG Ets-DNA blk: -3%; DRD3 agonist: 16; D1 antagonist: -45*; D1 agonist: 7; D1 potentiator: -5

Results for Cc1ccc(C(NC(=O)C2CCN(Cc3ccc(Cl)c(Cl)c3)CC2)c2ccccn2)cc1 (stereo not given) ?
D3 antag: -1; DRD3 agonist: -14

How did CCSC1=NCCN1S(=O)(=O)c1ccc2ccccc2c1 do in these assays?
ERG Ets-DNA blk: 1%; D3 antag: -2; DRD3 agonist: -1; D1 antagonist: -31*; D1 agonist: 1; D1 potentiator: -3

What do the screens show for `O=C(C[n+]1ccccc1)N/N=C/c1cc(Br)ccc1O`?
ERG Ets-DNA blk: 0%; D3 antag: -89*; DRD3 agonist: -2; D1 antagonist: 2; D1 agonist: 1; D1 potentiator: -2

Results for CCCOc1ccc(C(=O)Nc2c(C(=O)c3ccc(C)cc3)oc3ccccc23)cc1 ?
ERG Ets-DNA blk: 3%; DRD3 agonist: 2; D1 antagonist: -1; D1 agonist: 1; D1 potentiator: -2

Results for COc1ccc(C(=O)CCC(=O)NCc2cc(OC)cc(OC)c2)cc1 ?
ERG Ets-DNA blk: -5%; D3 antag: 19; DRD3 agonist: 0; D1 antagonist: 14; D1 agonist: 0; D1 potentiator: -6

What do the screens show for `C=CCNCCCCOc1ccc(Br)cc1C`?
ERG Ets-DNA blk: 1%; D3 antag: inconclusive; DRD3 agonist: -17; D1 antagonist: -2; D1 agonist: 21; D1 potentiator: -9

Results for CC1CCC(NC(=O)Cn2c3c(c(-c4ccccc4Cl)cc2=O)CCC3)CC1 (stereo not given) ?
ERG Ets-DNA blk: -6%; D3 antag: -77*; DRD3 agonist: -12; D1 antagonist: 5; D1 agonist: -1; D1 potentiator: -3

What do the screens show for `Cc1cc2nc(-c3ccc(NC(=O)C(C)C)cc3)oc2cc1C`?
ERG Ets-DNA blk: -1%; D3 antag: 45; DRD3 agonist: 3; D1 antagonist: -33*; D1 agonist: 1; D1 potentiator: -2

Results for Cc1cc2nc(Sc3c([N+](=O)[O-])nc(C)n3Cc3ccccc3)[nH]c2cc1C ?
ERG Ets-DNA blk: -15%; D3 antag: -5; DRD3 agonist: -1; D1 antagonist: -7; D1 agonist: 3; D1 potentiator: -12

How did O=C(Nc1ccccc1)c1cccc(S(=O)(=O)Oc2ccc([N+](=O)[O-])cc2)c1 do in these assays?
ERG Ets-DNA blk: 8%; D3 antag: 0; DRD3 agonist: 0; D1 antagonist: -30*; D1 agonist: 18; D1 potentiator: -5

What do the screens show for `O=C(CCCCn1c(=O)c2ccccc2n(Cc2ccccc2)c1=O)NC1CCN(Cc2ccccc2)CC1`?
ERG Ets-DNA blk: -8%; D3 antag: -58*; DRD3 agonist: -20; D1 antagonist: 2; D1 agonist: 5; D1 potentiator: -10

How did Cc1nc2cccc(C(=O)Oc3ccc([N+](=O)[O-])cc3)c2o1 do in these assays?
ERG Ets-DNA blk: -4%; D3 antag: -6; DRD3 agonist: -16; D1 antagonist: -4; D1 agonist: 3; D1 potentiator: -5

Results for CC(C)S(=O)(=O)c1csc(NC(=O)Nc2cccc([N+](=O)[O-])c2)c1Cl ?
ERG Ets-DNA blk: 13%; D3 antag: -6; DRD3 agonist: -8; D1 antagonist: -33*; D1 agonist: 20; D1 potentiator: -9

How did O=C(NC1CCCc2c1cnn2-c1cc(F)cc(F)c1)c1ccc[n+]([O-])c1 (stereo not given) do in these assays?
ERG Ets-DNA blk: -8%; D3 antag: 3; DRD3 agonist: 20; D1 antagonist: 4; D1 agonist: 0; D1 potentiator: -1

Results for COc1ccc(-c2cc(=O)c3c(O)c(OC)c(OC)c(OC)c3o2)cc1 ?
ERG Ets-DNA blk: -4%; D3 antag: 18; DRD3 agonist: 12

What do the screens show for `CSc1ncc(C(=O)Nc2ccccc2C)c(C)n1`?
ERG Ets-DNA blk: 2%; D3 antag: 72; DRD3 agonist: -5; D1 antagonist: -4; D1 agonist: 4; D1 potentiator: -5

How did Cc1nnc(NC(=O)c2sc3nc(-c4cccs4)cc(C(F)(F)F)c3c2N)s1 do in these assays?
D3 antag: 0; DRD3 agonist: 4; D1 antagonist: -30*; D1 agonist: 361*; D1 potentiator: -2

Results for COc1ccc(N2CCN(c3nc4ccccc4n4c(C)nnc34)CC2)cc1 ?
ERG Ets-DNA blk: 3%; DRD3 agonist: -6; D1 antagonist: -76*; D1 agonist: 0; D1 potentiator: -5

Bioassay records: PubChem BioAssay, National Center for Advancing Translational Sciences (NCATS)
